Compound activity as filed in PubChem.
Only some compounds are listed: those with a hit (about 19% of all), similar ones and a draw of the others.
KB-V1 MDR tox: kills drug-selected multidrug resistant KB-V1 cells; KB-V1 MDR cells viability, CellTiter-Glo, 72 h; Potency, µM (doses to about 46.1 µM), hits mostly cytotoxic; 400,000 compounds, 3.4% hits; AID 1347076; also: nearly all actives have a fitted effect of over 60% in size
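KB-V1, DMEM (no phenol red) + 10% FBS; cpd pin-transferred, titration series; 72 h, 37 degrees C; CellTiter-Glo, luminescence. Data normalized, curve-fit.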
DT40 TDP1 CPT: growth inhibition of DT40 Tdp1-/-;hTDP1 cells with camptothecin (screen for TDP1 inhibitors); chicken DT40 Tdp1-/-;hTDP1 cells + 20 nM CPT, ATP luminescence, 48 h; Potency, µM (series often up to 46.2 µM), without a hit: top-dose activity change, negative = growth inhibition, most hits filed as inhibitors; 420,000 compounds, 12% hits; AID 686979; also: nearly all actives have a fitted effect of over 55% in size
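Chicken DT40 Tdp1-/- cells complemented with human TDP1, 400 cells/well, exposed to compounds plus 20 nM camptothecin for at least 48 h at 37 C; viability read as ATP content by CellTiter-Glo luminescence.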
HT1080-NT tox: kills 2HG-producing HT-1080-NT fibrosarcoma cells | HT-1080-NT fibrosarcoma viability, CellTiter-Glo ATP luminescence, 48 h | Potency, µM (series often up to 46.1 µM), inactives show at the top dose activity, negative = less viability, hits mostly cytotoxic | 360,000 compounds, 1.6% hits;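 also: NT is the 2HG producing partner of a matched IDH1 knockdown line; 0% = DMSO-treated cells and -100% = media-only wells without cells; nearly all actives have a fitted effect of over 55% in size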
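HT-1080-NT; 750 cells/well; 5% FBS RPMI; 48 h compound, 37 degrees C; CellTiter-Glo luminescence; curve fitting and curve-class assignment.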
KB-3-1 cytotox: KB-3-1 parental cell cytotoxicity. KB-3-1 viability, CellTiter-Glo ATP luminescence, 72 h. Potency, µM (titrated, usually from 46.1 µM), usual class: cytotoxic. 400,000 compounds, 1.4% hits. AID 1347075; also: nearly all actives have a fitted effect of over 60% in size
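Parental KB-3-1 viability, qHTS format: 72 h compound exposure, 37 °C; CellTiter-Glo; media-only wells and DMSO plates as controls; concentration-effect fits on corrected data.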
TDP1 cell noCPT: qHTS for Inhibitors of human tyrosyl-DNA phosphodiesterase 1 (TDP1): qHTS in cells in absence of CPT. DT40 Tdp1-/- hTDP1 cells, no CPT, ATP luminescence, 48 h. Potency, µM (doses to about 46.2 µM), for the others: at the highest dose activity change, negative = growth inhibition, hits mostly inhibitors. 420,000 compounds, 15% hits. AID 686978, 2013; also: nearly all actives have a fitted effect of over 55% in size
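No-CPT arm: Tdp1-/-;hTDP1 DT40 cells (400/well) plus compounds, incubated ≥48 hr at 37 °C. Readout CellTiter-Glo luminescence.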
HT1080 IDH1KD tx: kills HT-1080 cells with IDH1 knockdown; HT-1080 IDH1 knockdown viability, ATP luminescence, 48 h; Potency, µM (series often up to 46.1 µM), for inactives: top-dose activity, negative = toxicity, usual class: cytotoxic; 360,000 compounds, 2% hits; AID 686971;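 also: 0% = DMSO wells and -100% = cell-free medium wells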
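Luminescent ATP read-out (CellTiter-Glo, 10 min at room temperature) after 48 h compound exposure at 37 °C gave viability of IDH1-knockdown HT-1080 cells. Activity was normalised to DMSO and cell-free wells, then fitted as concentration-response curves.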
* = called active by the depositor; i = inactive; ? = inconclusive; / = no result shown; ! = repeats disagree; [ ] = remark or other dose. Calls follow the shape of the dose curve; as a rule, active = well fitted curve in the direction sought with a large enough effect; inconclusive = small, poorly fitted or top-dose-only effect, or another doubt; inactive = no such curve, though single readings can be large; an effect the other way counts as inactive or inconclusive. Unless noted, % is scaled to controls: 0 for no effect and ±100 for the full control effect; potency is read from the fitted curve at half-maximal effect.

SMILES | KB-V1 MDR tox | DT40 TDP1 CPT | HT1080-NT tox | KB-3-1 cytotox | TDP1 cell noCPT | HT1080 IDH1KD tx
COc1ccc(CCn2c(C)cc(C(=O)COC(=O)c3ccc(O)cc3O)c2C)cc1 | ? | ? | -18.3% | i | ? | 0.1%
COc1ccc(Cl)cc1NC(=O)C1Cc2cc(S(=O)(=O)N3CCCC3)ccc2N1C(C)=O (stereo not drawn) | i | ? | -12.5% | i | ? | -9.8%
c1ccc(C[C@H]2CNCCN2CCCCC2CCCCC2)cc1 | i | ? | -18.0% | ? | ? | -14.6%
CCC(C)(C)NC(=O)C(c1ccc(C)o1)N(C(=O)c1csnn1)c1cccc(F)c1 (stereo not drawn) | 16.4µM* | 1.8% | 0.2% | i | -16.9% | -8.6%
Cc1cccc(C2c3[nH]c4ccccc4c3CCN2C(=O)c2cc(CC(C)C)[nH]c(=O)n2)n1 (stereo not drawn) | i | ? | -8.7% | i | ? | -10.6%
CCCCN1C2=NCCCN2c2cc(C)c(C)cc21 | ? | 18.4µM* | -11.5% | i | 23.1µM* | 3.0%[9.24 µM]
CC1(C)Cc2nc3sc4c(N(CCO)CCO)ncnc4c3cc2CO1 | i | -29.1% | 0.6% | ? | ? | 5.0%
COc1ccc(C(CCN(Cc2ccc(OC)c(OC)c2)C(C)=O)c2ccccc2)cc1 (stereo not drawn) | i | 20.6µM* | -18.8% | i | 20.6µM* | -45.2%
O=C(CCN1CCCCC1)N1CCc2c([nH]c3ccccc23)C1c1cccnc1 (stereo not drawn) | ? | -5.8% | -4.6% | i | -8.4% | 11.7%
O=C1CCCC2=C1C(c1ccc(Cl)cc1)N=C(Nc1nc3ccccc3o1)N2 (stereo not drawn) | i | ? | / | i | ? | /
C=CC(=O)O | / | -25.2% | / | / | -1.4% | /
CCCN(CCC)S(=O)(=O)c1ccc(Cl)c(OC)c1 | i | ? | -6.2% | i | 13µM* | -1.9%
CCC(=O)N1CCCc2cc(S(=O)(=O)N3CCN(c4ccccn4)CC3)ccc21 | ? | ? | -7.6% | i | 20.6µM* | -15.9%
COc1ccc(NC(=O)CN(c2ccc(OC)cc2)S(=O)(=O)c2ccc(OC)c(OC)c2)cc1 | i | -26.7% | 7.7% | i | ? | -6.8%
Cc1ccc(S(=O)(=O)N2CCCCC2)cc1C(=O)Nc1ccc(N2CCOCC2)cc1 | i | ? | -11.1% | i | 12.6µM* | ?
CNC(=O)CC(CC(=O)c1ccccc1)c1ccccc1 (stereo not drawn) | i | -23.3% | 7.2% | i | -20.0% | 9.8%
Cc1ccc(C2CC(c3ccccc3Cl)n3nc(N)nc3N2)cc1 (stereo not drawn) | i | 20.6µM* | 6.8% | i | ? | 2.1%
O=C(COc1ccccc1Cl)Nc1ccc(C(=O)N2CCCCC2)cc1 | i | ? | ? | ? | ? | -10.3%
CN1CCN(c2ncc3nc(-c4cn(C)c5ccccc45)c(=O)n(Cc4cccs4)c3n2)CC1 | / | 1.64µM* | / | / | 0.366µM* | /
O=C(Nc1ccc(F)cc1F)Nc1ccc(F)cc1F | ? | -29.9% | 11.8% | i | ? | -2.5%
O=C(O)CCC/C=C\C[C@@H]1CO[C@H](C(F)(F)F)O[C@@H]1c1ccccc1O | / | -2.1% | / | / | -3.7% | /
COc1ccc(N2CCN(c3nc4ccccc4nc3NS(=O)(=O)c3ccccc3)CC2)cc1 | i | 5.4% | -2.7% | i | -27.2% | 0.3%
CCC1CN(C(=O)N2CCC(C(=O)NCc3cccc(F)c3)CC2)c2cc(C)ccc2O1 (stereo not drawn) | / | 20.6µM* | / | / | 16.4µM* | /
CCCCN(CCCC)C1=C(C(=O)c2ccccc2)N(CC)S(=O)(=O)c2ccccc21 | ? | 13µM* | / | ? | 25.9µM* | /
COc1ccc(CN2C(=O)C(CC(=O)NCCCCc3ccccc3)CC(C(=O)N(C(C)C)C(C)C)=C2C)cc1 (stereo not drawn) | i | 13µM* | -1.9% | i | 11.6µM* | -8.7%
SMILES | KB-V1 MDR tox | DT40 TDP1 CPT | HT1080-NT tox | KB-3-1 cytotox | TDP1 cell noCPT | HT1080 IDH1KD tx
COC(=O)c1c(NC(=O)Cc2coc3cc(C)ccc23)sc2c1CCC2 | i | -29.6% | / | i | 3.26µM* | /
CCCn1ccc2c(OCC(=O)Nc3ccccc3OCC)cccc2c1=O | ? | 20.6µM* | / | i | 11.6µM* | /
CC(C)CCN(C(=S)Nc1cccc(F)c1)C(C)c1cccs1 (stereo not drawn) | i | ? | 16.4% | i | 0.8% | 2.9%
COc1ccc(NC(=O)c2cccc3c(Br)cccc23)cc1 | i | ? | -4.0% | i | ? | -11.7%
O=C(/C=C/c1ccccc1[N+](=O)[O-])OCC(=O)c1ccccc1 | i | -1.3% | 6.1% | i | -7.1% | 6.2%
C=CCNC(=O)/C(=C/c1ccccc1OCC)NC(=O)c1ccccc1 | 11.6µM* | 4.7% | 4.1% | i | -2.5% | 8.5%
CCOC(=O)/C=C1\CN(C(C)c2ccccc2)S(=O)(=O)c2ccccc21 (stereo not drawn) | i | -29.4% | -0.4% | i | -26.0% | -3.3%
C=CCNC(=O)/C(C#N)=C/c1ccccc1OCc1ccc(C(=O)OC)cc1 | ? | 2.91µM* | ? | i | 7.31µM* | ?
CCOc1ccccc1NC(=O)Nn1cnnc1 | i | -3.0% | 29.2% | i | 4.5% | 12.1%
COc1ccc(F)cc1-c1cc(NC(C)=O)c2ncc(-c3cc(OC)c(OC)c(OC)c3)n2c1 | i | 3.66µM* | ? | 7.31µM* | 2.91µM* | -2.3%
O=[N+]([O-])c1ccc(/C=[N+](\[O-])[C@@H]2CCCC[C@@H]2/[N+]([O-])=C/c2ccc([N+](=O)[O-])o2)o1 | 20.6µM* | 7.31µM* | -19.8% | ? | 10.3µM* | -1.6%
COC(=O)/C(=N/Nc1ccccc1)N1CCCc2ccccc21 | 20.6µM* | ? | -1.2% | ? | ? | -14.3%
